Reference: PubChem BioAssay
Calls of active or inactive are those of the source.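 How the source made its calls, unless noted: active means NADPH fluorescence slope more negative than the mean of all samples by about 3 SD, 99.7% confidence; inactive means the rest.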

Legend:
[1] = inhibitors of TNFa-induced NFkB p65 translocation, primary screen, imaging, HUVEC, MLSMR starter and 10KST1 sets (AID 438;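 active means inhibition above 20% together with a positive visual image hit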;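 further: compound added about 3h40 before a 20 min TNFalpha stimulation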;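 on inhibition: signal is the nuclear over cytoplasmic p65 intensity ratio per well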); details: HUVEC TNFa-induced p65 nuclear translocation; cell count: measured here: nuclei count (cytotoxicity indicator), at 2.08 µM; inhibition: at 2 µM, stronger effect = higher value, 0% TNFa-plus-vehicle, 100% no-TNFa wells
[2] = reduction of polyQ htt aggregates in cells – imaging, exon1htt(103Q)mCFP cells, high-content imaging, primary screen (AID 483;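 active means visual image review flags a hit and inhibition of aggregation exceeds 20%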;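 further: compound exposure lasted 3 days before fixation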;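 on nuclei count: percent of the per-plate median nuclei count of sample wells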); details: exon1htt(103Q)mCFP cell line, aggregate imaging, at 2 µM; inhibition of aggregation: stronger effect = higher value; nuclei count: measured here: cell count, toxicity
[3] = endothelial E-selectin expression blockers – imaging, HUVEC, immunofluorescence, MLSMR starter and 10KST1 sets, primary screen (AID 487;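 active means visually confirmed hit in the image check and inhibition above 20%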;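 on inhibition: signal is fraction of cell area covered by stained E-selectin grains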;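 on nuclei count: 100% = median nuclei count of all wells on the same plate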); details: HUVEC TNFalpha-induced E-selectin immunofluorescence imaging, at 2 µM; inhibition: stronger effect = higher value; nuclei count: measured here: cell number, toxicity
[4] = target: Voltage-gated potassium channel subunit beta-2 (Rattus norvegicus) (UniProt P62483); test: inhibitors of rat Kvbeta2 reductase activity – biochemical, NADPH fluorescence, primary screen (AID 622;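 active means fluorescence slope higher than the sample average by over 3 SD, cut at about -0.22 in these data, passing the limit was not always enough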;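 further: slope of raw intensity against log time taken from 70 to 1610 s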); details: recombinant KvBeta, 4-cyanobenzaldehyde reduction, at 10 µM, stronger effect = higher value
Sequence of Voltage-gated potassium channel subunit beta-2 (Rattus norvegicus) (P62483 whole entry, looked up): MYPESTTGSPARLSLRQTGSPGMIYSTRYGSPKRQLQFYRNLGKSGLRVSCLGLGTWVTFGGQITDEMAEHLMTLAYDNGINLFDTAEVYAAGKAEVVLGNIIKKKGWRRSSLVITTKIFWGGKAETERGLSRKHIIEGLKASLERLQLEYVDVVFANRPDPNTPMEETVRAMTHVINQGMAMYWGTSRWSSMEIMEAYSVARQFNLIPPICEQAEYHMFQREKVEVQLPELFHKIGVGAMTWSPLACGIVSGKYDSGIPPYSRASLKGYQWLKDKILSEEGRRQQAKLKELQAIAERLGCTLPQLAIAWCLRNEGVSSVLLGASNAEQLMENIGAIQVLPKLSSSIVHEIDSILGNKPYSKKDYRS

[5] = target: Voltage-gated potassium channel subunit beta-2 (Rattus norvegicus) (UniProt P62483); test: enhancers of rat Kvbeta2 NADPH turnover – biochemical, NADPH fluorescence, primary screen (AID 623); details: Recombinant KvBeta, NADPH fluorescence decrease slope, 10 min; at 10 µM; stronger effect = lower value;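 further: fluorescence intensity change per second fitted from 20 to 320 s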
[6] = target: Alpha-2C adrenergic receptor (Homo sapiens) (UniProt P18825); test: compounds altering alpha2C-coupled GIRK flux – cell-based, HEK293 alpha2C/GIRK1/2, thallium flux, primary screen (AID 624;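 active means fluorescence slope after compound addition differing from the mean of all screened samples at 99.7% confidence, in either direction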;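 further: slope of fluorescence ratio to pre-addition baseline per second over 15 to 24 s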); details: thallium flux BTC fluorescence, at 10 µM, actives lie on both sides
Sequence of Alpha-2C adrenergic receptor (Homo sapiens) (P18825 whole entry, looked up): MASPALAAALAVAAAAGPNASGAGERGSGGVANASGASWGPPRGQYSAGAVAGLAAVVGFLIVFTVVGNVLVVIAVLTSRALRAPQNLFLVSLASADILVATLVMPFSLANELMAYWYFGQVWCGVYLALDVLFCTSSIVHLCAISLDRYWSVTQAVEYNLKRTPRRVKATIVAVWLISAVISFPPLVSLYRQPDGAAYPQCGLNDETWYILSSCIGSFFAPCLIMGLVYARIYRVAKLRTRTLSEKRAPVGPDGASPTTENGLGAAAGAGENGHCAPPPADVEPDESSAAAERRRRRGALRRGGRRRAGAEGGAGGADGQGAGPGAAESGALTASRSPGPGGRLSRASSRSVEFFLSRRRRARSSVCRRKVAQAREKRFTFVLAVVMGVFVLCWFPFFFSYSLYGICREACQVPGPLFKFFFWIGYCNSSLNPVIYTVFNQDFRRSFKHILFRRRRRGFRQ

[7] = blockers of RIG-like receptor reporter activation – cell-based, Sendai virus stimulus, luciferase, 10K MLSCN set, TLR/RLR signaling modifier project, primary screen (AID 602276;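 active means inhibition at or above 50% at 10 µM; inactive means inhibition below 50%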;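 further: firefly luciferase from ISG56 promoter only with Renilla not read in this screen; 0% = Sendai virus plus DMSO and 100% = medium plus DMSO without virus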); details: HEK293 RL24 IRF3 luciferase reporter, at 10 µM, stronger effect = higher value
[8] = TLR3 IRF3 reporter activation blockers – cell-based, poly I:C stimulus, luciferase, 10K MLSCN set, primary screen (AID 602277;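 active means inhibition of the reporter signal at or above 50%; inactive means inhibition below 50%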); details: HEK293-TLR3 RL24 IRF3 luciferase reporter, at 10 µM, stronger effect = higher value

Row | Compound | cell count [1] | inhibition [1] | inhibition of aggregation [2] | nuclei count [2] | inhibition [3] | nuclei count [3] | fluorescence slope [4] | NADPH fluorescence slope [5] | slope [6] | inhibition [7] | inhibition [8]
1 | O=C1C2CC=CCC2C(=O)N1c1ccc(Cc2ccncc2)cc1 (centres undefined) | 591 | -2.9% (inactive) | -8.1% (inactive) | 107% | 29.1% (inactive) | 95.7% | -0.43 (inactive) | 5.4e-05 (inactive) | 0.00567 (inactive) | -2.68% (inactive) | -12.7% (inactive)
2 | COC(=O)C(O)(CC(=O)c1ccc(OC)cc1)C(F)(F)F (centres undefined) | 778 | -12.8% (inactive) | 4.5% (inactive) | 100% | 36% (inactive) | 99.4% | -0.507 (inactive) | -1.8e-05 (inactive) | 0.0048 (inactive) | 9.29% (inactive) | 9.82% (inactive)
3 | Cc1nn(-c2ccc(F)cc2)c2c1cc(C#N)c1nc3ccccc3n12 | 664 | 9.6% (inactive) | 29.9% (inactive) | 69.3% | 2.3% (inactive) | 102% | -0.000912 (active) | 1.1e-05 (inactive) | 0.00318 (inactive) | 9.91% (inactive) | 23.6% (inactive)
4 | CC(C)(C)C(=O)Cn1c[n+](N)cn1 | 545 | -9.5% (inactive) | -3.6% (inactive) | 118% | 18.1% (inactive) | 105% | -0.62 (inactive) | -3.8e-05 (inactive) | 0.00385 (inactive) | 18.9% (inactive) | 26.2% (inactive)
5 | CCC1CCCCN1C(=O)CSc1nnc(-c2ccc(OC)cc2)o1 (centres undefined) | 599 | -4.4% (inactive) | 20.5% (inactive) | 96.8% | -27.4% (inactive) | 113% | -0.539 (inactive) | 3e-05 (inactive) | 0.0067 (inactive) | -5.53% (inactive) | -21.5% (inactive)
6 | COc1cc(-c2noc(-c3ccccc3C(=O)NCc3ccco3)n2)cc(OC)c1OC | 654 | -5.4% (inactive) | -4% (inactive) | 112% | -111% (inactive) | 156% | -0.59 (inactive) | -4.7e-05 (inactive) | 0.00612 (inactive) | 14.7% (inactive) | 31.9% (inactive)
7 | O=C(NCCSc1c[nH]c2ccccc12)c1ccc(Br)o1 | 564 | 3.9% (inactive) | -4.5% (inactive) | 114% | -35.7% (inactive) | 113% | -0.559 (inactive) | -4.4e-05 (inactive) | 0.00687 (inactive) | 6.55% (inactive) | -6.47% (inactive)
8 | CCOC(=O)C1=C(C)N=C2SCCC(=O)N2C1c1cc(Br)ccc1OC (centres undefined) | 466 | 2.7% (inactive) | -4.8% (inactive) | 108% | -16% (inactive) | 85% | -0.499 (inactive) | 7.4e-06 (inactive) | 0.00736 (inactive) | 17.2% (inactive) | 20.9% (inactive)
9 | Cc1noc(C)c1CSc1ccccc1C(=O)N1CCN(c2ccccc2)CC1 | 427 | -1.2% (inactive) | -3.3% (inactive) | 95.9% | 14.6% (inactive) | 105% | -0.482 (inactive) | 1.7e-05 (inactive) | 0.00481 (inactive) | 1.46% (inactive) | 7.95% (inactive)
10 | COC(=O)N1CC(c2ccccc2)CC1=O (centres undefined) | 639 | -0.6% (inactive) | -22.4% (inactive) | 119% | -61.9% (inactive) | 73% | -0.47 (inactive) | -0.000268 (inactive) | 0.00505 (inactive) | 7.79% (inactive) | 16.7% (inactive)
11 | CCn1c(=O)c(C(=O)NCCc2ccccc2)c(O)c2ccccc21 | 724 | -0.3% (inactive) | -18.1% (inactive) | 96.4% | -9.2% (inactive) | 104% | -0.302 (inactive) | -2.8e-06 (inactive) | 0.0106 (inactive) | 18.3% (inactive) | 12.5% (inactive)
12 | Cn1c(=O)c2ncn(CC(=O)NCCOc3ccc(C(C)(C)C)cc3)c2n(C)c1=O | 762 | 2.2% (inactive) | -9.8% (inactive) | 103% | -15.3% (inactive) | 106% | -0.582 (inactive) | -3.7e-05 (inactive) | 0.00671 (inactive) | -12.6% (inactive) | -14.5% (inactive)
13 | COc1ccccc1CNS(=O)(=O)c1ccc(NC(C)=O)cc1 | 601 | 8.1% (inactive) | -1.3% (inactive) | 110% | -57.3% (inactive) | 109% | -0.411 (inactive) | -4.2e-05 (inactive) | 0.00719 (inactive) | 6.03% (inactive) | 6.94% (inactive)
14 | O=C(Cn1c(=O)oc2ccccc21)Nc1ccc(S(=O)(=O)N2CCCCC2)cc1 | 392 | 0.3% (inactive) | -5.3% (inactive) | 89.6% | -75.3% (inactive) | 126% | -0.504 (inactive) | -2.7e-05 (inactive) | 0.00415 (inactive) | 7.3% (inactive) | 14.4% (inactive)
